Only some compounds are listed: those with a hit (about 1.5% of all), similar ones and a draw of the others.
ABHD5 PLIN5 PPI = ABHD5-PLIN5 interaction inhibitors, primary screen, cell lysate, split luciferase complementation, luminescence; inhibition, % at 4 µM; Perilipin-5 (Homo sapiens) + 1-acylglycerol-3-phosphate O-acyltransferase ABHD5 (Homo …; Split G. princeps luciferase complementation, 4 h; 360,000 tested, 0.78% active;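 active means inhibition above the mean inhibition across every tested compound plus 3 SD, cut at about 22% in these data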;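 further: 0% = DMSO only wells and the 100% control is not disclosed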
TLR9-MyD88 inh = inhibitors of TLR9-MyD88 association in cells, primary screen, cell-based, CHO, BLA complementation, fluorescence; inhibition, % at 4.98 µM; CCF4 FRET ratio; AID 504734, 2011; 340,000 tested, 0.21% active; Toll-like receptor 9 (Homo sapiens) + Myeloid differentiation primary response protein …;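 active means inhibition above the mean over all tested compounds plus 3 SD, cut at about 21% in these data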;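 further: 0% = DMSO only wells and 100% = clavulanate BLA inhibitor control wells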
Target sequence (Q99836 whole entry, looked up): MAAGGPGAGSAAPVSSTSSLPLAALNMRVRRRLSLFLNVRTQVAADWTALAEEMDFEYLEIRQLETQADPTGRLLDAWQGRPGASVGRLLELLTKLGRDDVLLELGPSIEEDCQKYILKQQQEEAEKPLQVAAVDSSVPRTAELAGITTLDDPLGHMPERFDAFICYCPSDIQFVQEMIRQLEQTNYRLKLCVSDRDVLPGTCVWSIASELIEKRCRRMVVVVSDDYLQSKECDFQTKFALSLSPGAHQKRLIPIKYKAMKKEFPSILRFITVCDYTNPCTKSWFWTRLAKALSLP
Target sequence (Q9NR96 whole entry, looked up): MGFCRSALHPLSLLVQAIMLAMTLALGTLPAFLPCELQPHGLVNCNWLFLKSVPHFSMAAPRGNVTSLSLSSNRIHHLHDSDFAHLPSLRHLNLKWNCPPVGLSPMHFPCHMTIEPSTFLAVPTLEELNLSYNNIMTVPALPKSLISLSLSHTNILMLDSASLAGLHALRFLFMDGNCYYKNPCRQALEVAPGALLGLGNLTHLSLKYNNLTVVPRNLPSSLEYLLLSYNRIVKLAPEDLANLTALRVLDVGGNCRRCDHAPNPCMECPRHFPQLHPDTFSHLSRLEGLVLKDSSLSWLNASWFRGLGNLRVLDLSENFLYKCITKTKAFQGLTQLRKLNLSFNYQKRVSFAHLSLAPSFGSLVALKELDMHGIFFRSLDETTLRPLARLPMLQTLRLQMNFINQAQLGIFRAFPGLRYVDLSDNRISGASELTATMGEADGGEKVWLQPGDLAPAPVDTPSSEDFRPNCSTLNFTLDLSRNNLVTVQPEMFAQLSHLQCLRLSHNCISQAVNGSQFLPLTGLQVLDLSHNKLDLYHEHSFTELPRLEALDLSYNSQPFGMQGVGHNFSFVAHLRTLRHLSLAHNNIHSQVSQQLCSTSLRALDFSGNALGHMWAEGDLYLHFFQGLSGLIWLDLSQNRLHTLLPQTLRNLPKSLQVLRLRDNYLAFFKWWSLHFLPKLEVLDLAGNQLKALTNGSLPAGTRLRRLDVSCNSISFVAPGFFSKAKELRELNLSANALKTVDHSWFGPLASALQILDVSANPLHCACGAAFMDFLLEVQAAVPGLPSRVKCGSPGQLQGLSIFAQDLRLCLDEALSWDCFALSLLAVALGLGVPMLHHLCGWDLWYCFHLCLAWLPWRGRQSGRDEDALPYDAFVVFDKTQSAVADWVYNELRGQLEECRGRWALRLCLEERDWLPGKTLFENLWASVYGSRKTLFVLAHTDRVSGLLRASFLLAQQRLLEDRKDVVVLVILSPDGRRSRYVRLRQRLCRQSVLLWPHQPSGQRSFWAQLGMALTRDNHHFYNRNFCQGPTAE
B2AR ag = beta2AR agonists driving receptor internalization, primary screen, cell-based, FAP fluorogen, flow cytometry. Beta-2 adrenergic receptor (Homo sapiens), P07550. Am2.2-beta2AR cells. response, % (concentration not given with the values). 340,000 tested, 0.43% active;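 active means response above a set limit, near 3 SD of response in nonfluorescent compounds, cut at about 42% in these data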
TLR4 MyD88 comp = inhibitors of TLR4-MyD88 association in cells, primary screen, cell-based, HeLa CL3-4, BLA complementation, FRET ratio; Toll-like receptor 4 (Homo sapiens) + Myeloid differentiation primary response protein …; 200,000 tested, 0.18% active; inhibition, % at 8.4 µM; AID 861, 2007; HeLa CL3-4 TLR4/MyD88 BLA complementation; in the data active means inhibition above about 25%;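 further: 0% = vehicle and 100% = reference inhibitor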
NTR1 ag = agonists of human NTR1, primary screen, imaging, U2OS cells, beta-arrestin-GFP, high content; activation, % at 20 µM; NTR1-U2OS beta-arrestin-GFP spot imaging, agonist mode; 330,000 tested, 0.17% active;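 active means activation at or above 40% of the spot to cytoplasm intensity ratio, with at least 20 cells analyzed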;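 further: 0% = DMSO without peptide and 100% = 100 nM NTR1 peptide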
NOD2-RIPK2 inh = NOD2-RIPK2 binding disruptors in cells, primary screen, fluorescence, CHO cells, BLA complementation; Receptor-interacting serine/threonine-protein kinase 2 (Homo sapiens), O43353; CCF4 ratio; inhibition, % at 4.98 µM; 360,000 tested, 0.38% active; AID 624267, 2012; in the data active means inhibition above about 21%;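 further: 0% = vehicle only and 100% = reference blocker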
ABHD5 PLIN5 conf = ABHD5-PLIN5 interaction inhibitors, confirmation, biochemical, luminescence; shares compounds with ABHD5 PLIN5 PPI; 2,200 tested, 67% active; inhibition, % at 4 µM; AID 651612, 2012; in the data active means inhibition above about 23%;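 further: 0% = DMSO vehicle wells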
HNF4 split-luc = HNF4 dimerization inhibitors, counter-screen for ABHD5-PLIN5 interaction inhibitor project, biochemical, split-luciferase complementation, luminescence. shares compounds with ABHD5 PLIN5 PPI. inhibition, % at 4 µM. 2,200 tested, 77% active. AID 651674, 2012;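 active means mean inhibition across replicate wells exceeding the computed hit threshold, cut at about 13% in these data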;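 further: light from luciferase halves that rejoin when HNF4 fusion proteins dimerize; 0% = DMSO only wells and the 100% control is not given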
NOD2-RIPK2 conf = NOD2-RIPK2 binding disruptors, retest, confirmation, fluorescence, CHO cells, BLA complementation, triplicate | AID 624370, 2012 | shares compounds with NOD2-RIPK2 inh | inhibition, % at 4.98 µM | CCF4 FRET | 1,200 tested, 70% active;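 active means mean inhibition across replicates above a set limit taken from the earlier primary screen, cut at about 21% in these data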;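 further: 0% = DMSO-only wells and the high end = clavulanate BLA-blocked wells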
NOD2 BLA counter = NOD2-RIPK2 counterscreen BLA reporter activity | shares compounds with NOD2-RIPK2 inh | CHO BLA reporter, CCF4 FRET ratio | inhibition, % at 4.98 µM | 1,200 tested, 57% active;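 active means mean inhibition above the low-control mean inhibition plus three low-control SD, cut at about 11% in these data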;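 further: 0% = DMSO only wells and 100% = clavulanate high control wells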
The depositor's hits bear a star; · = not tested or not shown.

SMILES	ABHD5 PLIN5 PPI	TLR9-MyD88 inh	B2AR ag	TLR4 MyD88 comp	NTR1 ag	NOD2-RIPK2 inh	NOD2-RIPK2 conf	NOD2 BLA counter	others
ClCCN(CCCl)c1ccc(C=NNc2ncccn2)cc1	2	6	3	·	·	-8	·	·
CCOC(=O)[C@]12Cc3cc(OC)ccc3[C@H]1N(C1CCCCC1)C(=O)c1cc(OC)ccc12	19	·	·	·	·	40*	26*	-4
CCCCCn1c(=O)c(C(=O)Nc2ncccc2C)c(O)c2ccccc21	-8	-23	-7	·	-1	-3	·	·
CCOP(=O)(CCP(=O)(OCC)OCC)OCC.C[CH2][Sn]([Cl])([Cl])[CH2]C	78*	-2	-18	·	·	25*	51*	1
CC(O)C1C=CC=CC(=O)OC2CC3OC4C5OC5(C)CCC4(COC(=O)C4OC4(C)C(O)CO1)C2(C)C31CO1 (configuration not stated)	-2	3	4	·	·	29*	21*	-5
COC(=O)C12OCC34C(CC5C(C)=C(O)C(=O)CC5(C)C3C(O)C1O)OC(=O)C(OC(=O)/C=C(\C)C(C)C)C24 (configuration not stated)	-10	-11	-9	·	·	29*	24*	-2
Cc1cc(C(=O)N2CCC3(CC2)OCCO3)no1	3	4	2	·	1	2	·	·
N#CC1=C(N)Oc2c(c(=O)sc3ccccc23)C1c1cccnc1 (configuration not stated)	2	0	-6	-4	-1	22*	1	-3
CC(=O)OC1C(=O)OCC23CCC4(C)OC4C2OC2CC(OC(=O)C=CC=CC(=O)OCCC1C)C3(C)C21CO1 (configuration not stated)	-11	-4	8	·	·	31*	25*	-11
N#CC1=C(N)Oc2c(c(=O)oc3ccccc23)C1c1ccncc1 (configuration not stated)	8	0	-9	3	0	0	·	·
CCOC(=O)[C@]12Cc3cc(C)ccc3[C@H]1N(C1CCCCC1)C(=O)c1cc(OC)ccc12	61*	·	·	·	·	62*	73*	2	ABHD5 PLIN5 conf=43*;HNF4 split-luc=54*
CCN(CC)c1ccc(/C=C/[N+](=O)[O-])cc1	54*	20	63*	20	30	44*	54*	28*	ABHD5 PLIN5 conf=96*;HNF4 split-luc=96*
NC1=NC(c2cccnc2)n2c(nc3ccccc32)N1 (configuration not stated)	·	·	·	·	2	·	·	·
COc1ccc(-n2c(/C=C/c3ccc(O)c(OC)c3)nc3ccccc3c2=O)cc1	-1	19	-24	·	11	19	·	·
c1ccc(-c2ccc(-c3n(-c4ccccn4)c4ccccc4[n+]3-c3ccccn3)cc2)cc1	-1	3	4	-10	·	-2	·	·
CC(=O)OC1(C)CC(C)C(=O)C(C(O)CC2CC(=O)NC(=O)C2)C1 (configuration not stated)	-1	-9	68*	·	·	28*	23*	-4
COc1cc(/C=C/[N+](=O)[O-])ccc1O	70*	10	26	3	24	42*	44*	-6	ABHD5 PLIN5 conf=86*;HNF4 split-luc=93*
